This is an account of results in PubChem BioAssay AID1962 (The Scripps Research Institute Molecular Screening Center, 2009).

As a reminder, the inhibition is the change of the read-out against control, counted positive when it falls.

Molecules are shown by their SMILES. In all, about 300,000 compounds went through this assay and about 2,500 (0.83%) were called active. The sample as a whole holds a higher share of actives than the screen did. Unmarked numbers belong to inactive results.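 The calls were made as follows: active = inhibition above the mean of all tested compounds plus 3 SD, set per screening campaign (cut at about 24% in these data); inactive = the rest.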

For this experiment, the system named is tRNA 2'-phosphotransferase TPT1 (Candida albicans SC5314). As to the kind of experiment: Candida albicans TPT1 enzyme inhibitors, primary screen, biochemical, fluorescence polarization (AID 1962).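 Also: plate controls were DMSO alone for no effect and ferristatin control at 100 nM for full effect.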 The settings on record: recombinant caTPT1, FP RNA substrate dephosphorylation; at 5 µM; stronger effect = higher value.
On to `OCC[C@H]1C[C@H](O)[C@@H](O)[C@]2(CCc3ccccc3O2)O1`, for which the inhibition was -0.81%.
With `Cc1ccc2[nH]c(=O)c(CC(=O)O)c(-c3ccccc3)c2c1`, the inhibition is -1.99%.
As for `O=C(Cc1c[nH]c2ccccc12)OCCOC(=O)Cc1c[nH]c2ccccc12`, the inhibition was 0.4%.
To `NC(=O)c1cc2ccccc2o/c1=N/NC(=O)c1cccc(F)c1` belongs -1.51%; to `Cc1ccc(-c2nn(-c3ccccc3)cc2/C=C2\SC(=S)N(CCCCCC(=O)O)C2=O)o1`, 49.2% (active); to `COc1cc(/C=N\Nc2nc(-c3cccs3)c(NC(C)=O)s2)ccc1O`, -0.53%.
To `N#CC(C#N)=CN=c1ccn(Cc2ccc(Cl)cc2Cl)cc1` belongs 0.38%.
To `Cc1ccc(Nc2ccccc2N)cc1` belongs 38.5% (active); to `Cn1cc[n+](C)c1COc1ccc(C=O)cc1`, -0.82%.
Regarding `Nc1nonc1-n1nnc(C(=O)N/N=C/c2ccccc2O)c1CN1CCCC1`, the inhibition is -0.45%.
To `CCN1CCN(C(=O)N[C@@H](C(=O)N[C@@H]2C(=O)N3C(C(=O)O)=C(CSc4nnnn4C)CS[C@H]23)c2ccc(O)cc2)C(=O)C1=O` belongs -2.09%; to `CCN1/C(=C/c2ccc3ccc(C)cc3[n+]2CC)Sc2ccccc21`, 49.5% (active); to `COc1ccc(NS(=O)(=O)c2ccc(C)c(C(=O)N(C)Cc3ccc(OC)cc3OC)c2)cc1`, -1.13%.
The figure for `COC(=O)C1(S(=O)(=O)C2(C(=O)OC)CCCC2)CCCC1` is -0.48%; for `O=S(=O)(c1ccc(F)cc1)N1CCN(C(=S)NCc2ccco2)CC1` it is 1.64%.
For the molecule `N#CCc1ccc(NC(=O)c2ccccc2C(=O)Nc2ccc(CC#N)cc2)cc1`, the inhibition was -2.77%.
With `C#CCOCCOCCOCCNc1nc(N2CCN(C(=O)CCCCCCCCCCNC(=O)[C@H]([C@@H](C)CC)n3cc(CCCCN=C(N)N)nn3)CC2)nc(N2CCN(C(=O)CCCCCCCCCCNC(=O)[C@H](CO)n3cc(CCCSC)nn3)CC2)n1`, the inhibition was -0.55%.
Consider `COc1cccc(OC)c1C(=O)Nc1ccc2c(c1)n(C)c(=O)n2C`, for which the inhibition was -1.47%.
For the molecule `CC[N+](C)(CC)CCC[n+]1c(-c2ccccc2)c2cc(N)ccc2c2ccc(N)cc21`, the inhibition is -27.7%.
Regarding `CN(C)c1ccc(/C=N\S(=O)(=O)c2ccccc2)cc1`, the inhibition is 0.48%.
To `O=C(C[n+]1cc(Br)cc2ccccc21)c1ccc(F)cc1` belongs 25.1% (active); to `COc1ccccc1-c1sc2ccccc2c1-c1ccc(C(C)=O)cc1`, -1.61%.
To `CCOc1ccc(/C=C/C(=O)N(CC)CC(=O)NCc2cccs2)cc1OC` belongs -3.86%.
The figure for `CC(N=Cc1nc(-c2ccccc2)oc1O)c1ccccc1` (stereo unspecified) is 2.4%; for `COc1ccccc1NC(=O)COC(=O)c1ccccc1SCC(=O)N1CCCC1` it is 0.11%; for `COc1ccc(/C=C2\SC(=S)N(CC(=O)NNC(=O)c3ccncc3)C2=O)cc1` it is -4.74%.
In the case of `Cc1cc(NC(=O)CCS(=O)(=O)c2ccc(F)cc2)no1`, the inhibition was -4.5%.
The figure for `CCN(CC)C(=O)C(=O)Nc1cccc(Br)c1` is -2.63%.
To `COC1=C/C(=C/c2c(N)n3nc(CC(=O)N4CCOCC4)sc3nc2=O)C=CC1=O` belongs 9.73%; to `O=C(Cc1nc2ccccc2[nH]c1=O)c1ccc(Cl)cc1`, 52.4% (active); to `COc1cccc(CNC(=O)C2CCCN(S(=O)(=O)N3CC(C)CC(C)C3)C2)c1` (stereo unspecified), -2.25%.
The figure for `COc1ccc(-c2cc3nc(C)c(CCC(=O)NC(C)CCc4ccco4)c(C)n3n2)c(OC)c1` (stereo unspecified) is 0.65%; for `COC(=O)Cn1cnc2scc(-c3ccc(C)c(C)c3)c2c1=O` it is 1.3%; for `NC(=O)c1c(Nc2nc3c(F)cccc3s2)sc2c1CCCC2` it is 85.5% (active).
As to `CC1CCCCC1NC(=O)CSc1nnc(-c2ccncc2)n1CCCN(C)C` (stereo unspecified), the inhibition was -2.27%.
To `C[n+]1ccc(/C=C/c2c[nH]c3ccccc23)cc1` belongs 56% (active); to `Cc1cc(/C=C2\SC(=O)N(C)C2=O)c(C)n1-c1cccc(C(=O)O)c1`, -0.06%.
To `C/C(=C/C(=O)N1CCN(C)CC1)C(=O)O` belongs 3.89%; to `Cc1ccc(NS(=O)(=O)c2ccc(N/N=C/c3ccccc3OCC(=O)O)c([N+](=O)[O-])c2)c(C)c1`, -2.41%; to `Cc1ccc(S(=O)(=O)N(C)c2nc3ccccc3n3c(C(C)C)nnc23)cc1`, 49.9% (active).
The figure for `CCOC(=O)N1CCN(C(=O)CSc2nc(=O)n3cccc(C)c3n2)CC1` is -1.52%.
In the case of `Oc1ccc(N=Cc2sc3ccccc3c2Cl)cc1`, the inhibition is -0.62%.
The figure for `CCOC(=O)C1=C(C)Nc2sc(C(=O)c3ccc(Br)cc3)c(N)c2C1c1ccc(C(=O)OC)cc1` (stereo unspecified) is 54.7% (active); for `O=C(CCc1ccccc1)Nc1ccnn1C1CCN(Cc2ccc(OCCO)cc2)CC1` it is -3.8%; for `COc1ccc(/C=C2\SC(=S)N(CCC(=O)Nc3ccccn3)C2=O)cc1OC` it is 1.07%.
The figure for `O=C(CN1C(=O)NC(Cc2ccccc2)(Cc2ccccc2)C1=O)NCC1CCCCC1` is 0.35%.
As to `Cc1nn2c(=O)cc(COC(=O)c3ccc(NC(=O)C(C)(C)C)cc3)nc2s1`, the inhibition was -2.53%.
`C#CCOCCOCCOCCNc1nc(N2CCN(C(=O)CCCCCCCCCCNC(=O)Cn3cc(CCCCCN)nn3)CC2)nc(N2CCN(C(=O)CCCCCCCCCCNC(=O)[C@H](CO)n3cc(CCCSC)nn3)CC2)n1`: the inhibition was -0.6%.
As for `CC[C@H]1CN2CCc3cc(OC)c(OC)cc3[C@@H]2C[C@@H]1C[C@H]1NCCc2cc(OC)c(OC)cc21`, the inhibition is 3.04%.
`Cc1ccc2cc(/C=N/Nc3ccc(C(=O)O)cc3)c(Cl)nc2c1`: the inhibition is 24.6% (active).
The figure for `Cc1ccc(C)c(C(=O)N2CCC(n3nccc3NC(=O)C3CC3)CC2)c1` is 1.61%.
Consider `O=C(COC(=O)c1cnccn1)Nc1cccc2ccccc12`, for which the inhibition was -2.21%.
To `Cc1ccc(C)c2[nH]c(=O)c(CCNC(=O)CC(C)C)cc12` belongs 51.6% (active); to `O=[N+]([O-])c1cccc(/C=N/Nc2ncc(Br)cn2)c1`, 0.84%; to `N#C/C(=C(/O)COC(=O)COc1ccc(Cl)cc1)c1nc2ccccc2[nH]1`, 35% (active).
To `CCc1ccnc(NS(=O)(=O)c2ccc3c(c2)OCCO3)c1` belongs -1.71%.
Take `CC(=O)c1cc(NC(=O)c2ccccc2)c(=O)oc1/C=C/N(C)C`: the inhibition was 110% (active).
The figure for `COc1ccccc1C(=O)NNC(=O)CCN1C(=O)/C(=C\c2ccccc2)SC1=S` is -5.63%; for `COC(=O)c1cc(S(=O)(=O)NCC2CCN(Cc3ccc(Cl)cc3)CC2)cn1C` it is -1.04%.
The figure for `O=C1NCC(=O)N(Cc2ccccc2)/C1=C/c1ccccc1` is 1.04%.
The figure for `Cn1cc(CN2CCCCC2c2ccccn2)c(-c2ccc3c(c2)OCCO3)n1` (stereo unspecified) is -1.42%.
As to `CC1=NN(c2ccccc2)C(=O)C1C(=O)c1ccc([N+](=O)[O-])cc1` (stereo unspecified), the inhibition is 0.3%.
In the case of `CCN(CC)CCNc1nc(-c2ccc(OC(F)F)cc2)c(C)s1`, the inhibition was -0.49%.
To `Cc1ccc(CSCC2Nc3ccc(C(=O)N4CCN(c5ccc(F)cc5)CC4)cc3NC2=O)cc1` (stereo unspecified) belongs 133% (active).
As for `O=C(N/N=C/c1ccc([N+](=O)[O-])cc1)c1c[nH]c2ccccc12`, the inhibition was 1.12%.
The figure for `CNC(=S)NNC(=O)c1oc2nc(-c3ccccc3)cc(-c3ccco3)c2c1N` is 5.89%; for `Cc1cc(/C=C2/SC(=O)N(CC(=O)N3CCCC3)C2=O)c(C)n1C` it is -4.95%.
The figure for `COc1ccc(OC)c2[nH]c(=O)c(CCNC(=O)C(C)(C)C)cc12` is 1.81%; for `Cc1sc2nc(COC(=O)C(NC(=O)c3ccc(Cl)cc3Cl)C(C)C)[nH]c(=O)c2c1C` (stereo unspecified) it is 33.1% (active); for `CC(C)CN1CCNC(=O)C1CC(=O)N(C)CC1CCOCC1` (stereo unspecified) it is -5.14%.
The figure for `Cc1ccc([C@@H]2CC=C(C(=O)O)[C@H](c3cccc(Cl)c3)N2S(=O)(=O)c2ccc(C)cc2)cc1` is -3.07%.
